# Assay results published in PubChem BioAssay.
# Activity calls are given as the source filed them.
# What was measured:
# [1] = E. coli DRC41 culture turbidity changes, primary screen, E. coli filamentation inducer project, strain DRC41, OD650, 48 h (AID 1152);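 also: E. coli MC1000 strain DRC41 lacking acrAB efflux pump and sulA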; conditions: E. coli DRC41 (acrAB sulA), higher = more signal, called active from +8 up or from −8 down
# [2] = small-molecule binders of probe aLefty1, primary screen, biochemical, small-molecule microarray, 635/667 nm fluorescence (AID 1153); conditions: higher = more signal;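 also: score merges spot fluorescence with signal-to-noise ratio from the scanned slide images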
# [3] = PSAC antagonists in infected red cells, primary screen, cell-based, P. falciparum Indochina, OD700, 1 h (AID 1154); conditions: P. falciparum Indochina infected RBC osmotic lysis, higher = more signal, called active from +8 up or from −8 down
# [4] = PSAC antagonists in infected red cells, primary screen, cell-based, P. falciparum Indochina, OD700, 2 h (AID 1155);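 also: lysis reports solute entry through the parasite surface anion channel PSAC; channel blockers reduce lysis of infected cells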; conditions: P. falciparum Indochina infected erythrocytes, osmotic lysis OD700; higher = more signal, called active from +8 up or from −8 down
# [5] = osmotic lysis modulators in infected erythrocytes, primary screen, PSAC antagonist project, cell-based, P. falciparum Indochina, OD700, 3 h (AID 1156); conditions: higher = more signal, called active from +8 up or from −8 down
# [6] = PSAC antagonists in infected red cells, primary screen, cell-based, P. falciparum Indochina, OD700, 18 h (AID 1157); conditions: P. falciparum Indochina infected erythrocytes, osmotic lysis OD700, 18 h; higher = more signal, called active from +8 up or from −8 down
# [7] = modulators of S6 phosphorylation in cells, primary screen, cell-based, A549, cytoblot, luminescence, serum-stimulated (AID 1158); conditions: A549 phospho-S6 cytoblot, 5 h, higher = more signal;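 also: serum-stimulated A549 lung adenocarcinoma cells; signal is phosphorylated S6 detected by cytoblot immunostaining with HRP secondary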
# [8] = target: NADPH oxidase 2 (Homo sapiens) (UniProt P04839); test: NOX2-dependent H2O2 signal modulators, primary screen, NOX inhibitor project, cell-based, HEK293-NOX2, PMA-stimulated, Amplex Red fluorescence (AID 1159); conditions: 45 min, higher = more signal, called active from +8 up or from −8 down; also: test concentration not given here
# Sequence of NADPH oxidase 2 (Homo sapiens) (P04839 whole entry, looked up): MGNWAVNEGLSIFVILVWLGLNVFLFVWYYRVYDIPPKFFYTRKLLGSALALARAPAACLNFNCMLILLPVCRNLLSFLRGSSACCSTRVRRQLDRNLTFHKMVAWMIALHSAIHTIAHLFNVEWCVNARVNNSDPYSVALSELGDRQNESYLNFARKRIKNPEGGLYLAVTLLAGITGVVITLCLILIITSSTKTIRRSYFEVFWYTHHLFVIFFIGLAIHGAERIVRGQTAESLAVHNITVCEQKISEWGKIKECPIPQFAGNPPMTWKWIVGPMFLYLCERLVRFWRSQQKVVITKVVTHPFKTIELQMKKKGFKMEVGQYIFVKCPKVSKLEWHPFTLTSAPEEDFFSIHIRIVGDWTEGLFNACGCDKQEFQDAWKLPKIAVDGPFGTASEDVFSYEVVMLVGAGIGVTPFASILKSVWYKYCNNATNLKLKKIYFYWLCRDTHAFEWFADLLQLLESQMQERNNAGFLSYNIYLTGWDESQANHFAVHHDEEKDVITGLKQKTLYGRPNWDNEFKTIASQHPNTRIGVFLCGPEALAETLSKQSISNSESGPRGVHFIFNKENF
# [9] = target: NADPH oxidase 4 (Homo sapiens) (UniProt Q9NPH5); test: NOX4-dependent H2O2 signal modulators, primary screen, NOX inhibitor project, cell-based, HEK293-NOX4, tetracycline-induced, Amplex Red fluorescence (AID 1160); conditions: 45 min, higher = more signal, called active from +8 up or from −8 down
# Sequence of NADPH oxidase 4 (Homo sapiens) (Q9NPH5 whole entry, looked up): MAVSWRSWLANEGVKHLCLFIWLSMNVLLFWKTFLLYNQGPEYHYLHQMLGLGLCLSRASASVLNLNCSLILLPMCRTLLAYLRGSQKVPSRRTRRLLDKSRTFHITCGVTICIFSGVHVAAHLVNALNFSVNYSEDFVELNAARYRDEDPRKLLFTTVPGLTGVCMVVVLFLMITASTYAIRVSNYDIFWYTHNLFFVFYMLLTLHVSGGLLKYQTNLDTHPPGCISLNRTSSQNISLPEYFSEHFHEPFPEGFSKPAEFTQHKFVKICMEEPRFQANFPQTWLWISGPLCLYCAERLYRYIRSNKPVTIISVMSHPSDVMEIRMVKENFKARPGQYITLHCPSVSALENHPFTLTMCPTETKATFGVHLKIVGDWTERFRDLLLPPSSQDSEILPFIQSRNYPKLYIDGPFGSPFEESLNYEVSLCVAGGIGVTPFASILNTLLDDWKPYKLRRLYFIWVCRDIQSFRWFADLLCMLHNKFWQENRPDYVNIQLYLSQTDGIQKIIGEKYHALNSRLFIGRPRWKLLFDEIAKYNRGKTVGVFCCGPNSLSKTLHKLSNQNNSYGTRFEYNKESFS
# [10] = target: NADPH oxidase 5 (Homo sapiens) (UniProt Q96PH1); test: NOX5-dependent H2O2 signal modulators, primary screen, NOX inhibitor project, cell-based, HEK293-NOX5, Amplex Red fluorescence (AID 1161); conditions: HEK293-NOX5, ionomycin, 45 min, higher = more signal
# Sequence of NADPH oxidase 5 (Homo sapiens) (Q96PH1 whole entry, looked up): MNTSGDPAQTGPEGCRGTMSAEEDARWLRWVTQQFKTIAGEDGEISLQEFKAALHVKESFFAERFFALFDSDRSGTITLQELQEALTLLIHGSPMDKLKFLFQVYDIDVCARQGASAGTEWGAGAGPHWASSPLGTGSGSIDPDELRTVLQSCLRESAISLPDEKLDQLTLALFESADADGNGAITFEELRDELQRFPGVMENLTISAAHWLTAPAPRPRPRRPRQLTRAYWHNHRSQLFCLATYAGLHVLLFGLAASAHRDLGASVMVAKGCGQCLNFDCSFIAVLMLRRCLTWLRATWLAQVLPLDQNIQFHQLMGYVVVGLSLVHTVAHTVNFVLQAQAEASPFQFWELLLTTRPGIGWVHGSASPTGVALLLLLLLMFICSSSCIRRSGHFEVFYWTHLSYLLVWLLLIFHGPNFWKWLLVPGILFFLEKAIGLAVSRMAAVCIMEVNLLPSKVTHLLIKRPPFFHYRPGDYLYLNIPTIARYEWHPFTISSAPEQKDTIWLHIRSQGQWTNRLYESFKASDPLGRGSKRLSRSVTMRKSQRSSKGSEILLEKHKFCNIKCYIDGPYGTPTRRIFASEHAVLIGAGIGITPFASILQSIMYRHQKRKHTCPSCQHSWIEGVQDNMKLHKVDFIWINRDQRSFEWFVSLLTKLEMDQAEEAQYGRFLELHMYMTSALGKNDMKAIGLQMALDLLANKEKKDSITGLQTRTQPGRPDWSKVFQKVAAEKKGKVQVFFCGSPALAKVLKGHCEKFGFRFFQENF
Structure (SMILES),z-score [1],composite z-score [2],z-score [3],z-score [4],z-score [5],z-score [6],z-score [7],z-score [8],z-score [9],z-score [10]
O=C1C[C@@](C(=O)NCCN2CCOCC2)(c2ccc([N+](=O)[O-])cc2)[C@@H](c2ccc(CO)cc2)N1C1CCCCC1,1.21 (inactive),-0.154,2.02 (inactive),0.834 (inactive),3.08 (inactive),-0.137 (inactive),-0.371,0.768 (inactive),0.947 (inactive),0.24
COCCOC(=O)N1C(=O)[C@@]2(c3cc(C#CCCO)ccc31)[C@H](C(=O)N1CCCCCCC1)[C@H]1C(=O)O[C@H](c3ccccc3)[C@H](c3ccccc3)N1[C@@H]2c1ccc(O)cc1,3.86 (inactive),1.6,1.06 (inactive),-0.755 (inactive),-0.0793 (inactive),-1.32 (inactive),5.3,1.7 (inactive),0.807 (inactive),1.67
[N-]=[N+]=NCc1ccccc1C[C@@]1(C(=O)N2CCOCC2)N=C(c2ccc(OCCCO)cc2)O[C@@H]1c1ccccc1N=[N+]=[N-],0.664 (inactive),1.1,30.5 (active),27.7 (active),2.82 (inactive),7.87 (inactive),1.36,-1.49 (inactive),0.897 (inactive),-0.107
[N-]=[N+]=NCc1ccccc1C[C@]1(C(N)=O)N=C(c2ccc(OCCCO)cc2)O[C@H]1c1ccccc1CN=[N+]=[N-],0.0277 (inactive),0.71,29.3 (active),19.8 (active),1.82 (inactive),2.86 (inactive),2.41,-1.06 (inactive),0.885 (inactive),-0.692
C=C(COC)/C(=C/C[C@@H](OC(C)=O)c1cccc(OCCO)c1)c1cc(C(=O)OC)ccc1OC,1.37 (inactive),0.0319,15.7 (active),0.098 (inactive),0.363 (inactive),-1.44 (inactive),-0.316,1.51 (inactive),1.28 (inactive),-1.1
C=CC[C@]1(C(=O)N2CCCCC2)N=C(c2ccc(OCCCO)cc2)O[C@H]1c1ccccc1N=[N+]=[N-],0.297 (inactive),0.707,35.8 (active),31.6 (active),4.43 (inactive),8.93 (active),0.0944,-1.88 (inactive),0.898 (inactive),-0.971
O=C(N1CCCCC1)[C@@]1(CCS(=O)(=O)c2ccccc2)N=C(c2ccc(OCCCO)cc2)O[C@H]1c1ccccc1,0.646 (inactive),0.347,30.1 (active),24.2 (active),2.17 (inactive),4.24 (inactive),2.24,-4.27 (inactive),0.156 (inactive),-4.84
CCOC(=O)C[C@H]1[C@H](OC(=O)c2ccccc2-c2ccccc2)[C@@H](NC(=O)c2ccc(-c3ccccc3)cc2)c2cc(OCCCO)ccc2N1C(=O)Cc1ccc(OC)cc1,-0.866 (inactive),-0.147,17.3 (active),2.83 (inactive),-0.405 (inactive),0.575 (inactive),0.111,0.155 (inactive),1.22 (inactive),1.21
Cc1ccccc1C(O)C1C=CC2C(=O)N(c3ccccc3)C(=O)C2N1Nc1ccc(C#N)cc1 (configuration not stated),0.307 (inactive),1.1,26 (active),14.9 (active),3.53 (inactive),1.81 (inactive),-0.762,-0.865 (inactive),-4.92 (inactive),-3.18
O=C1C2C=CC(C(O)C#Cc3ccccc3)N(Nc3ccccc3)C2C(=O)N1c1ccccc1 (configuration not stated),-0.559 (inactive),-0.025,4.69 (inactive),1.8 (inactive),0.537 (inactive),1.49 (inactive),-0.964,-0.432 (inactive),-4.44 (inactive),-1.09
C=C(CCCC)/C(=C/C[C@H](OC(=O)c1ccncc1)c1cccc(OCCO)c1)c1cc(C(=O)OC)ccc1OC,1.93 (inactive),0.0406,21.6 (active),3.75 (inactive),1.61 (inactive),-0.403 (inactive),1.21,-3.36 (inactive),-1.72 (inactive),-2.92
C=CC(=O)O[C@@H](Cc1ccccc1)[C@H]1C2C=CCCC=C2CN1Cc1cccc(Cl)c1 (some centres not stated),3.24 (inactive),-0.378,1.35 (inactive),0.893 (inactive),0.781 (inactive),0.182 (inactive),0.711,-0.192 (inactive),0.758 (inactive),0.467
C/C(=N\O)C(=O)NCCCCCNC(=O)OCc1ccccc1,1.93 (inactive),-0.194,15.4 (active),2.09 (inactive),-0.222 (inactive),0.501 (inactive),-0.246,-0.459 (inactive),0.0531 (inactive),-0.588
C[C@@H]1C=CCC(=O)OC[C@H]2O[C@@H](C=C[C@@H]2O)[C@H](C)C=CCC(=O)OC[C@H]2O[C@H]1C=C[C@@H]2O,-1.91 (inactive),0.596,0.43 (inactive),0.278 (inactive),-1.65 (inactive),-0.725 (inactive),2.22,-1.01 (inactive),0.418 (inactive),0.0421
C#CCCCON=C1C[C@@H](O)[C@@H](O)[C@@H]2[C@@H]3C(=O)N(Cc4ccc5c(c4)OCO5)C(=O)[C@@H]3CC[C@H]12,0.324 (inactive),-0.161,–,–,–,–,-0.852,-0.275 (inactive),0.911 (inactive),-0.124
CCN1C(C)=C(C(=O)OC)[C@@H](c2ccccc2)N2C(=O)[C@@]3(C(=O)OC)O[C@@]12[C@@H]1C(=O)N(c2ccccc2)C(=O)[C@@H]13,0.325 (inactive),0.0166,0.69 (inactive),-0.39 (inactive),0.0305 (inactive),-1.08 (inactive),0.422,-0.816 (inactive),0.267 (inactive),-0.283
C=CCc1cccc([C@H]2N[C@H](C(=O)O)CC[C@@H]2C)c1,0.574 (inactive),-0.237,0.734 (inactive),1.15 (inactive),0.794 (inactive),0.443 (inactive),-0.167,0.183 (inactive),0.773 (inactive),0.0482
C[C@@H]1CC[C@H]2C(=O)N3[C@@H](CC[C@@H](C)[C@@H]3c3cccc(N4CCOCC4)c3)C(=O)N2[C@H]1c1cccc(Br)c1,0.801 (inactive),-0.0061,8.99 (active),1.51 (inactive),0.826 (inactive),0.71 (inactive),-0.246,0.693 (inactive),0.815 (inactive),0.717
CC(=O)NCCCC[C@@H]1NC(=O)[C@@H]2C[C@H](C(=O)NCCCCCCN(C)C)[C@H](c3ccc(O)cc3)N2C1=O,1.03 (inactive),-0.0619,1.19 (inactive),-1.12 (inactive),-2.63 (inactive),-2.32 (inactive),-0.0253,-0.498 (inactive),-1.45 (inactive),0.253
COC(=O)[C@@]1(Cc2ccccc2N=[N+]=[N-])N=C(c2ccc(OCCCO)cc2)O[C@H]1c1ccccc1CN=[N+]=[N-],0.383 (inactive),0.191,22.3 (active),8.71 (active),0.12 (inactive),3.46 (inactive),0.575,-1.84 (inactive),0.483 (inactive),-0.961
CC(=O)NCCCC[C@@H]1NC(=O)[C@@H]2C[C@H](C(=O)NCCCCCNC(=O)CS)[C@H](c3ccc(O)cc3)N2C1=O,3.01 (inactive),-0.0528,2.55 (inactive),-0.247 (inactive),-2.2 (inactive),-1.04 (inactive),1.68,0.391 (inactive),0.284 (inactive),0.531
CO[C@H]1COC(=O)[C@@H](OCc2ccccc2)C=C[C@H](C)[C@@H](OC)COC(=O)[C@H](OCc2ccccc2)C=C[C@@H]1C,-0.282 (inactive),-0.0966,-0.0125 (inactive),-0.952 (inactive),-1.35 (inactive),-1.68 (inactive),1.55,-0.174 (inactive),0.433 (inactive),0.467
C#CCCCON=C1C[C@@H](O)[C@@H](O)[C@@H]2[C@@H]3C(=O)N(Cc4ccc5c(c4)OCO5)C(=O)[C@@H]3CC[C@@H]12,0.741 (inactive),0.137,–,–,–,–,-0.0259,0.192 (inactive),0.773 (inactive),-0.019
CC(C)[Si](OCC[C@H]1O[C@]2(C(=O)N(Cc3ccccc3)c3ccccc32)[C@@H](C)[C@@H]1[Si](C)(C)O)(C(C)C)C(C)C,0.65 (inactive),-0.193,0.914 (inactive),0.799 (inactive),0.226 (inactive),0.403 (inactive),0.158,0.999 (inactive),-0.328 (inactive),0.523
